The source of these data is PubChem BioAssay (NCATS).

Results filed as inconclusive are left out. A number with no mark means an inactive call. Active and inactive are the calls of the source. The call rests on the fitted dose curve; in most records, active means well fitted inhibition curve with a large enough effect; inconclusive means small, poorly fitted or top-dose-only effect; inactive means flat fitted curve, though single readings scatter.
Potency means the concentration at half of the fitted maximal effect.

The first test has as its system CP217. In words: qHTS profiling for inhibitors of Plasmodium falciparum proliferation (AID 504749). Further: nearly all actives have a fitted effect of over 60% in size.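 On activity, negative = inhibition: 0% = DMSO vehicle and full inhibition = artemisinin control.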 The settings on record: P. falciparum in erythrocytes, SYBR Green DNA, 72 h; series mostly up to 28.7 µM; activity, negative = inhibition: at the top concentration. Summed up: (§1)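 Each compound contacts P. falciparum-infected red blood cells for 72 h at 37 C; lysis buffer (Tris, EDTA, saponin, Triton X, SYBR Green I) is added and fluorescence measured next morning; values normalized to controls.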
Turning to `CCCN(CCc1cccs1)[C@H]1CCc2c(O)cccc2C1`, the Potency was 11.2 µM (active).

For `CC1=C(C(=O)O)N2C(=O)[C@@H](NC(=O)[C@H](N)c3ccccc3)[C@H]2SC1`, the “activity, negative = inhibition” value was 4.07%.

Regarding `O=C(CN1CCN(Cc2ccc3c(c2)OCO3)CC1)N1c2ccccc2Sc2ccccc21`, the Potency is 11.2 µM (active).

On to `COc1cc(N)c(Cl)cc1C(=O)NC1CCN(Cc2ccccc2)CC1`, for which the “activity, negative = inhibition” value is -12.2% [at 12.8 µM].

On to `O=C(NC1CCN(CCc2c[nH]c3ccccc23)CC1)c1ccccc1`, for which the “activity, negative = inhibition” value was -24.2%.

As for `O=[N+]([O-])c1cccc(S(=O)(=O)NCCNS(=O)(=O)c2cccc([N+](=O)[O-])c2)c1`, the “activity, negative = inhibition” value is -25.7%.

Turning to `C[N+]1(C)CCC(=C(c2ccccc2)c2ccccc2)CC1`, the “activity, negative = inhibition” value is -5.29% [at 12.8 µM].

Consider `CC[N+](C)(CC)CCOC(=O)C(O)(c1ccccc1)C1CCCCC1` (centres undefined), for which the “activity, negative = inhibition” value is -18.7%.

On to `Oc1c(Cl)cc(Cl)c(Cl)c1Cc1c(O)c(Cl)cc(Cl)c1Cl`, for which the Potency was 8.91 µM (active).

As for `CCNC(=O)/C=C/c1cccc(Br)c1`, the “activity, negative = inhibition” value is -24.6%.

As for `Cn1c(=O)c2[nH]c(Br)nc2n(C)c1=O`, the “activity, negative = inhibition” value is -7.16%.

In the case of `CO[C@]12C[C@@H](COC(=O)c3cncc(Br)c3)CN(C)[C@@H]1Cc1cn(C)c3cccc2c13`, the “activity, negative = inhibition” value is -27.9%.

Turning to `CN(CCCN1c2ccccc2CCc2ccccc21)CC(=O)c1ccc(Cl)cc1`, the Potency was 11.2 µM (active).

Regarding `Cc1ccc2c(Br)cc(Br)c(O)c2n1`, the Potency is 10 µM (active).

For the molecule `Cc1cc2c(OCC(CNC(C)(C)C)OC(=O)c3ccccc3)cccc2[nH]1` (centres undefined), the “activity, negative = inhibition” value was -23.2%.

As to `CC(C)[N+](C)(C)CC(O)COc1cccc2ccccc12` (centres undefined), the “activity, negative = inhibition” value is -26.3%.

In the next test the test system is CP237. Described as above. The settings on record: P. falciparum in erythrocytes, SYBR Green DNA, 72 h; series mostly up to 28.7 µM; activity, negative = inhibition: at the top concentration. Summed up: as §1
For the molecule `CN1CCc2cccc3c2[C@H]1Cc1ccc(O)c(O)c1-3`, the Potency was 6.31 µM (active).

Turning to `CCN(CC)CCOc1ccc2c(c1)C(=O)c1cc(OCCN(CC)CC)ccc1-2`, the Potency is 12.6 µM (active).

Turning to `CCCN(CCc1cccs1)[C@H]1CCc2c(O)cccc2C1`, the Potency was 3.16 µM (active).

With `CC(C)(Cc1c[nH]c2ccccc12)NCC(O)COc1ccccc1C#N` (centres undefined), the Potency is 10 µM (active).

With `CC1=C(C(=O)O)N2C(=O)[C@@H](NC(=O)[C@H](N)c3ccccc3)[C@H]2SC1`, the “activity, negative = inhibition” value is -3.43%.

`O=S(c1cc(Cl)cc(Cl)c1O)c1cc(Cl)cc(Cl)c1O`: the Potency was 7.08 µM (active).

For the molecule `COc1cc(N)c(Cl)cc1C(=O)NC1CCN(Cc2ccccc2)CC1`, the “activity, negative = inhibition” value is -14.5% [at 12.8 µM].

Consider `O=C(NC1CCN(CCc2c[nH]c3ccccc23)CC1)c1ccccc1`, for which the “activity, negative = inhibition” value is -17.7%.

In the case of `C[N+]1(C)CCC(=C(c2ccccc2)c2ccccc2)CC1`, the “activity, negative = inhibition” value is -22.9% [at 12.8 µM].

With `CC[N+](C)(CC)CCOC(=O)C(O)(c1ccccc1)C1CCCCC1` (centres undefined), the “activity, negative = inhibition” value was -8.81%.

Take `Oc1c(Cl)cc(Cl)c(Cl)c1Cc1c(O)c(Cl)cc(Cl)c1Cl`: the Potency is 11.2 µM (active).

For the molecule `CCNC(=O)/C=C/c1cccc(Br)c1`, the “activity, negative = inhibition” value was -14.9%.

On to `CCCCCCCCCCCCOCCOCCOCCOCCOCCOCCOCCOCCOCCO`, for which the “activity, negative = inhibition” value was -24.7%.

For `Cn1c(=O)c2[nH]c(Br)nc2n(C)c1=O`, the “activity, negative = inhibition” value is -6.81%.

`CC(C)(C)NC[C@H](O)COc1nsnc1N1CCOCC1`: the Potency is 5.01 µM (active).

On to `OC(C#CCN1CCCC1)(c1ccccc1)c1ccccc1`, for which the Potency is 5.01 µM (active).

Turning to `CN(CCCN1c2ccccc2CCc2ccccc21)CC(=O)c1ccc(Cl)cc1`, the Potency was 12.6 µM (active).

`Cc1cc2c(OCC(CNC(C)(C)C)OC(=O)c3ccccc3)cccc2[nH]1` (centres undefined): the Potency is 11.2 µM (active).
